The values below come from PubChem BioAssay (NCI).

Holding throughout (experiment): NCI-60 one-dose screen, 48 h (100 = growth as untreated, 0 = no growth, -100 = all killed)
One test deals with T-47D breast. The conditions noted are these: 10 µM unless noted.
A further test deals with BT-549 breast. Conditions: 10 µM unless noted.
The test system of a further test is MDA-MB-435 melanoma. The conditions noted are these: 10 µM unless noted.
The next test deals with SW-620 colon. Conditions: 10 µM unless noted.
The test system of the next test is MCF7 breast. Conditions: 10 µM unless noted.
In another test the test system is HCT-116 colon. Conditions: 10 µM unless noted.
A further test deals with HCC-2998 colon. The conditions noted are these: 10 µM.
In the next test the test system is KM12 colon. The conditions noted are these: 10 µM unless noted.

Each structure is given as a SMILES string. Compounds without any hit were thinned out: in the full panel of roughly 83,000, 20% have a hit.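 96-well plates, one dose, 48 hours. Percent growth reported; active if below 10.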 Values without a mark were called inactive. Activity calls are given as the source filed them.

Turning to `O=C1NC(=O)[C@@H](c2cn3c4c(cccc24)CCC3)[C@@H]1c1c[nH]c2ccccc12`, the growth was 24.3% with T-47D breast; 16.2% in the test on BT-549 breast; -13.2% (active) in the test with MDA-MB-435 melanoma; 27.5% with SW-620 colon; 19.5% in the test with MCF7 breast; 2.94% (active) with HCT-116 colon. Further, the growth in the test on HCC-2998 colon is 18.4%; in the test with KM12 colon, 4.42% (active).
Turning to `NC1(c2ccc(-c3nc4ccn5c(=O)[nH]nc5c4cc3-c3ccccc3)cc2)CCC1`, the growth in the test with T-47D breast was -70.4% (active); in the test with BT-549 breast, 17%; with MDA-MB-435 melanoma, 27%; with SW-620 colon it was 55%; in the test with MCF7 breast it was 12.2%; in the test on HCT-116 colon it was 23.3%. Moreover, the results for the growth in the test on HCC-2998 colon and with KM12 colon were 33.6% and 26.9%, respectively.
Regarding `COC(=O)[C@H](Cc1ccc(O)cc1)NC(=O)[C@@H](OC)[C@@H]1Cc2cc3cc(OC4CC(OC5CC(O)C(O)C(C)O5)C(O)C(C)O4)c(C)c(O)c3c(O)c2C(=O)[C@H]1OC1CC(OC2CC(OC3CC(C)(O)C(O)C(C)O3)C(O)C(C)O2)C(O)C(C)O1` (stereo not given in full), the growth in the test on T-47D breast was 4.63% (active); in the test with BT-549 breast, -36.9% (active); with MDA-MB-435 melanoma, -26.8% (active); in the test on SW-620 colon, 11.3%; in the test with MCF7 breast it was 8.15% (active); in the test on HCT-116 colon, 4.11% (active). The growth in the test with HCC-2998 colon was -67% (active); with KM12 colon it was 5.68% (active).
As for `CO[C@H]1C[C@@H]2CC[C@@H](C)[C@@](O)(O2)C(=O)C(=O)N2CCCC[C@H]2C(=O)O[C@H]([C@H](C)C[C@@H]2CC[C@@H](OP(C)(C)=O)[C@H](OC)C2)CC(=O)[C@H](C)/C=C(\C)[C@@H](O)[C@@H](OC)C(=O)[C@H](C)C[C@H](C)\C=C/C=C/C=C/1C`, the growth with T-47D breast is 11.5%; in the test on BT-549 breast, 39.7%; with MDA-MB-435 melanoma, 56.7%; in the test on SW-620 colon, 60.1%; in the test with MCF7 breast it was 30.5%; with HCT-116 colon it was 65.1%. Besides, the growth was 56.4% in the test on HCC-2998 colon and 59.6% in the test on KM12 colon.
In the case of `COCC(=O)NC/C=C/c1ccc2ncnc(Nc3ccc(Oc4ccc(C)nc4)c(C)c3)c2c1`, the growth in the test on T-47D breast is -0.662% (active); with BT-549 breast, 62%; in the test on MDA-MB-435 melanoma, 32.9%; with SW-620 colon, 47.9%; with MCF7 breast it was 49.1%; in the test with HCT-116 colon, 29.3%. Moreover, the growth is 36.6% with HCC-2998 colon and 28.8% in the test with KM12 colon.
For `Nc1ccc(S(=O)(=O)O)c2cc(S(=O)(=O)O)cc(O)c12`, the growth in the test with T-47D breast is 120%; with BT-549 breast, 99%; in the test with MDA-MB-435 melanoma, 110%; in the test with SW-620 colon, 107%; in the test with MCF7 breast it was 104%; in the test on HCT-116 colon, 93.7%. Besides, the growth with HCC-2998 colon was 117%; in the test with KM12 colon, 102%.
Turning to `Cc1ccc(NC(=O)Nc2ccc(Nc3ncnc4sc5c(c34)CCOC5)cc2)cc1Cl`, the growth in the test with T-47D breast was 58.5%; with BT-549 breast it was 101%; with MDA-MB-435 melanoma, 103%; in the test on SW-620 colon it was 133%; in the test with MCF7 breast, 82.8%; with HCT-116 colon, 101%. Besides, the growth is 112% in the test with HCC-2998 colon and 105% with KM12 colon.
Turning to `CC/C=C\C[C@H]1C/C=C2/C(=O)C=C[C@@H]2C/C=C\CCCC(=O)O1`, the growth in the test on T-47D breast was 39.7%; in the test with BT-549 breast, -20.4% (active); in the test with MDA-MB-435 melanoma it was -45.5% (active); in the test with SW-620 colon, -51% (active); in the test on MCF7 breast, -1.97% (active); with HCT-116 colon, -67.5% (active). Moreover, the growth in the test on HCC-2998 colon was -79.4% (active); in the test on KM12 colon it was -68.7% (active).
`CC(=O)C(C(C)=O)C(c1ccccc1)C(C(C)=O)C(C)=O`: the growth is 102% with T-47D breast; 105% with BT-549 breast; 104% in the test with MDA-MB-435 melanoma; 110% with SW-620 colon; 90.2% with MCF7 breast; 91.3% in the test with HCT-116 colon. Further, the growth is 106% with HCC-2998 colon and 110% with KM12 colon.
For `COc1cc(N2CCC(N3CCN(C)CC3)CC2)ccc1Nc1ncnc(Nc2ccccc2S(=O)(=O)C(C)C)n1`, the growth in the test on T-47D breast is 74.7%; in the test with BT-549 breast it was 104%; in the test on MDA-MB-435 melanoma it was 108%; in the test with SW-620 colon, 100%; with MCF7 breast, 88.6%; with HCT-116 colon, 88.2%. Moreover, the growth with HCC-2998 colon was 97.3%; in the test with KM12 colon it was 109%.
In the case of `COc1ccc(C2CC(=O)c3c(O)c(OC)c(OC)c(OC)c3O2)c(O)c1` (stereo not given), the growth in the test on T-47D breast is 57.8%; with BT-549 breast, 60.6%; in the test with MDA-MB-435 melanoma, -33.7% (active); in the test on SW-620 colon, 26.2%; in the test with MCF7 breast, 32.5%; in the test on HCT-116 colon it was 10.2%. The values for the growth in the test with HCC-2998 colon and with KM12 colon were 15.9% and 19.9%, respectively.
As for `CNS(=O)(=O)Nc1nccc(Cc2c(C)c3ccc(Oc4ncccn4)cc3oc2=O)c1F`, the growth was 60.1% in the test with T-47D breast; 68.6% in the test with BT-549 breast; 37.1% in the test on MDA-MB-435 melanoma; 29% with SW-620 colon; 79.2% in the test with MCF7 breast; 19.2% with HCT-116 colon. For the same compound, the results for the growth in the test with HCC-2998 colon and with KM12 colon were 1.07% (active) and 26.1%, respectively.
For the compound `CCc1nc(C(N)=O)c(Nc2ccc(N3CCC(N4CCN(C)CC4)CC3)c(OC)c2)nc1NC1CCOCC1`, the growth was 65.1% in the test on T-47D breast; 19.9% in the test with BT-549 breast; 52.3% with MDA-MB-435 melanoma; 3.96% (active) in the test on SW-620 colon; 25.6% in the test on MCF7 breast; 5.33% (active) in the test with HCT-116 colon. Further, the growth is 61.4% in the test with HCC-2998 colon and 13.8% with KM12 colon.
`COC(=O)C1=C(C(=O)OC)C23C=C(C)C1C2=C(C)C1(CC1)[C@@](C)(O)C3=O` (stereo not given in full): the growth in the test with T-47D breast is -3.03% (active); in the test on BT-549 breast, -35.7% (active); in the test with MDA-MB-435 melanoma, -18.2% (active); in the test on SW-620 colon, 78.1%; with MCF7 breast it was 11.3%; in the test on HCT-116 colon, 5.3% (active). The values for the growth in the test on HCC-2998 colon and in the test on KM12 colon were -22.1% (active) and 29.6%, respectively.
Regarding `COc1cc(CCc2cc(NC(=O)c3ccc(N4C[C@@H](C)N[C@@H](C)C4)cc3)n[nH]2)cc(OC)c1`, the growth is 63.7% in the test with T-47D breast; 43.8% with BT-549 breast; 28.4% in the test on MDA-MB-435 melanoma; 28.7% in the test with SW-620 colon; 19.9% in the test with MCF7 breast; 25.6% in the test on HCT-116 colon. For the same compound, the growth in the test with HCC-2998 colon was 56.3%; in the test on KM12 colon, 3.18% (active).
